In PubChem BioAssay (NCATS):
Results filed as inconclusive are left out. The source made the active and inactive calls. Unless noted, calls follow the shape of the dose curve; as a rule, active = well fitted curve in either direction with a large enough effect (not every such curve was filed as active); inconclusive = small, poorly fitted or top-dose-only effect, or another doubt; inactive = flat fitted curve, though single readings scatter.

Assays:
[1] = target: Lysosomal acid glucosylceramidase (Homo sapiens) (UniProt P04062); assay: Glucocerebrosidase-p2 (AID 348; in the data active = potency below about 10 µM; also: potency is read from the fitted curve at half-maximal effect); conditions: purified GBA, blue fluorogenic substrate, 40 min
Sequence of Lysosomal acid glucosylceramidase (Homo sapiens) (P04062 whole entry, looked up): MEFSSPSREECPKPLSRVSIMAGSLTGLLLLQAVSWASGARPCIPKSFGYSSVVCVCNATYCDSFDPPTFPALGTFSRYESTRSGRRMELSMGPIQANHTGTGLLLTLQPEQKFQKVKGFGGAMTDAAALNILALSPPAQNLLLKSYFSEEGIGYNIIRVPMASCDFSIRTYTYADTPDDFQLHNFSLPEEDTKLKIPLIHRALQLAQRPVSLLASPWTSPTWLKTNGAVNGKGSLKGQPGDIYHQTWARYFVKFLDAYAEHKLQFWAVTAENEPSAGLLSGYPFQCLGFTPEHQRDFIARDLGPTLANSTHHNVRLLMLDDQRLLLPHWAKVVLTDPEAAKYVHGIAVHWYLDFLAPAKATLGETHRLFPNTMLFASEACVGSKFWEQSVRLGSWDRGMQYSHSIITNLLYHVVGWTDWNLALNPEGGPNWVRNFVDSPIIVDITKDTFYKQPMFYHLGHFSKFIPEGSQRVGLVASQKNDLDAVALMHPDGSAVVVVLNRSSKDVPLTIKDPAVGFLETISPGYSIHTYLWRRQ
Summary of the method: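 Compounds titrated from 0.6 nM upwards against 0.2 nM enzyme in pH 5.9 citric acid/KH2PO4, taurocholate, tween-20; blue fluorogenic substrate 80 uM, 40 min room temperature, stopped and read Ex 365/Em 440 for AC50.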

[2] = AP1 Signaling Pathway (AID 357); conditions: ME-180 AP-1-bla reporter, EGF-induced, beta-lactamase ratio, 5 h; at 7.69 µM (top of the series) unless noted; also: % is scaled to controls: 0 for no effect and ±100 for the full control effect
Summary of the method: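 ME-180 cells with beta-lactamase reporter under AP-1 response element, stimulated with EC50 EGF; compounds tested in titration series, 5 h at 37 °C. CCF4 substrate added 2.5 h at room temperature; 460/530 nm emission ratio gave %activity and AC50.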

[3] = target: Cytochrome P450 1A2 (Homo sapiens) (UniProt P05177); assay: p450-cyp1a2 (AID 410; calls by dose curve; also: potency is read from the fitted curve at half-maximal effect;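 as to activity change, negative = inhibition: -100% = full effect of reference inhibitor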); conditions: recombinant CYP1A2, luciferin-ME demethylation, luminescence; series mostly up to 57 µM
Sequence of Cytochrome P450 1A2 (Homo sapiens) (P05177 whole entry, looked up): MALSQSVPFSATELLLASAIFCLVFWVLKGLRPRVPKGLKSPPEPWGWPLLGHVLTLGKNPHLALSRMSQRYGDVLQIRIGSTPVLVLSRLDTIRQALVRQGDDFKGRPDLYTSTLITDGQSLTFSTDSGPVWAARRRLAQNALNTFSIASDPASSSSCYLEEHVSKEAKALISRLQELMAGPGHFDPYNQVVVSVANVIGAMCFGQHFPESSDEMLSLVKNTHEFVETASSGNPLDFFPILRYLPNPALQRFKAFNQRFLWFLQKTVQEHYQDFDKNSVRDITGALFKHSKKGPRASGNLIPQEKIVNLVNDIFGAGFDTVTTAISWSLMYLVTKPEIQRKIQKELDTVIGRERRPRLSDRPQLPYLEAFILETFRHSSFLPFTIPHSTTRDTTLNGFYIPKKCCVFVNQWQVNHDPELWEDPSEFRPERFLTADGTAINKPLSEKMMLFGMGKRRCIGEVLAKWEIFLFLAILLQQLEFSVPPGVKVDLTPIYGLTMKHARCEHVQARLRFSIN
Summary of the method: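 Inhibition was calculated relative to 57 uM furafylline (full inhibition). The reaction used human CYP1A2 at 20nM with Luciferin-ME at its Km, 100uM, driven by an NADPH-regenerating system for 60 min at room temperature.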

[4] = NFAT Signaling Pathway (AID 444); conditions: Jurkat NFAT-bla M1, carbachol, beta-lactamase ratio, 5 h; at 7.69 µM (top of the series) unless noted;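 also: carbachol stimulus at about its EC50 of 1 µM final; % is scaled to controls: 0 for no effect and ±100 for the full control effect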
Summary of the method: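 Read-out: CCF4 FRET ratio (460 nm/530 nm) after 1 h RT dye loading, used for %activity and AC50 from titration series. Cells: Jurkat NFAT-β-lactamase/M1 line, treated with compound plus 1 uM carbachol for 5 h, 37 °C.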

[5] = Stat Signaling Pathway (AID 446); conditions: ME-180 SIE beta-lactamase reporter, IL-6 stimulated, 5 h; at 7.69 µM (top of the series) unless noted;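 also: ME-180 cervical cancer cells given 40 pM IL-6 alongside compound; SIE-controlled beta-lactamase reporter measured as 460/530 nm FRET emission ratio; % is scaled to controls: 0 for no effect and ±100 for the full control effect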
Summary of the method: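 ME-180 SIE-bla cells; overnight plating; cpd + IL-6 40 pM, 5 h, 37 C; LiveBLAzer 2.5 h RT; 460/530 nm emission ratio. Normalized to 300 pM IL-6 and 125 nM JAK inhibitor controls.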

[6] = target: Glucocorticoid receptor (Homo sapiens) (UniProt P04150); assay: GR-EFC Redistribution (AID 451; calls by dose curve; also: potency is read from the fitted curve at half-maximal effect); conditions: CHO-K1 GR-EFC translocation, beta-gal luminescence, 2 h
Sequence of Glucocorticoid receptor (Homo sapiens) (P04150 whole entry, looked up, the tested form may be a part): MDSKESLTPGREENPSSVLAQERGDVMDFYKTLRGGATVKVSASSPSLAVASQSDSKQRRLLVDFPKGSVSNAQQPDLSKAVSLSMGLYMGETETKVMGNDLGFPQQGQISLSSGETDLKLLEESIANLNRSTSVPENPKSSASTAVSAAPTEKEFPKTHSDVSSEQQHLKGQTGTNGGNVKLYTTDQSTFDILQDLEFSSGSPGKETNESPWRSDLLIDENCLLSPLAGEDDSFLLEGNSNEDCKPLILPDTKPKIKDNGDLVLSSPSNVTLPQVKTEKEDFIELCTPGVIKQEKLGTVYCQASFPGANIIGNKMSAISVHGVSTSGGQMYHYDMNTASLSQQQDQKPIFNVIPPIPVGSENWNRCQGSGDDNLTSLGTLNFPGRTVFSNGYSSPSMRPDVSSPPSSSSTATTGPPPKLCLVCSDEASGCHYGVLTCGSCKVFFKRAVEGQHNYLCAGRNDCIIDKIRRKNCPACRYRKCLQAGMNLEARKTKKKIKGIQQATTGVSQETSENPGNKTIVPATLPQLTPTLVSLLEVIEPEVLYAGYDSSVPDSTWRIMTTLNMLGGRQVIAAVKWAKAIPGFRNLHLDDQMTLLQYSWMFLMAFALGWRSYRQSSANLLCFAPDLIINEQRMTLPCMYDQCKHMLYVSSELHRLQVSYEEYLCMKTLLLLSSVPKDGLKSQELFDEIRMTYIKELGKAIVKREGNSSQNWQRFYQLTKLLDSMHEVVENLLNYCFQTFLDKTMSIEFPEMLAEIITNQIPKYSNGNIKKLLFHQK
Summary of the method: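 Translocation of GR-ED fusion to nuclear EA restores b-gal, read by luminescence after 1 h room-temperature detection. Engineered CHO-K1 biosensor cells, 1,000/well, exposed 2 h at 37 C to titrations up to 46 uM final.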

[7] = target: Mitogen-activated protein kinase 10 (Mus musculus) (UniProt Q61831); assay: JNK3 AlphaScreen Assay (AID 530); conditions: JNK3 lysate, c-Jun phosphorylation; series mostly up to 57.1 µM;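 also: kinase came from lysate of stimulated human HepG2 cells; signal reports phosphorylation of biotinylated GST-cJun 1-79 at Ser73 with 10 µM ATP; % is scaled to controls: 0 for no effect and ±100 for the full control effect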
Summary of the method: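 Room-temperature AlphaScreen kinase assay; pre-activated HepG2 lysate as JNK3 source, biotin-GST-cJun(1-79) substrate, 10 uM ATP, compound 15 min preincubation.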

[8] = target: 3',5'-cyclic-AMP phosphodiesterase 4B (Homo sapiens) (UniProt Q07343); assay: qHTS Assay for Inhibitors of PDE-IV (AID 607; active = well fitted activation curve with a large enough effect in the main read-out, with a control signal flat, not every such curve was filed as active; also: % of control where 0% means no effect); conditions: HEK293 ACTOne CNG channel cells, membrane potential fluorescence; series mostly up to 22.9 µM
Sequence of 3',5'-cyclic-AMP phosphodiesterase 4B (Homo sapiens) (Q07343 whole entry, looked up): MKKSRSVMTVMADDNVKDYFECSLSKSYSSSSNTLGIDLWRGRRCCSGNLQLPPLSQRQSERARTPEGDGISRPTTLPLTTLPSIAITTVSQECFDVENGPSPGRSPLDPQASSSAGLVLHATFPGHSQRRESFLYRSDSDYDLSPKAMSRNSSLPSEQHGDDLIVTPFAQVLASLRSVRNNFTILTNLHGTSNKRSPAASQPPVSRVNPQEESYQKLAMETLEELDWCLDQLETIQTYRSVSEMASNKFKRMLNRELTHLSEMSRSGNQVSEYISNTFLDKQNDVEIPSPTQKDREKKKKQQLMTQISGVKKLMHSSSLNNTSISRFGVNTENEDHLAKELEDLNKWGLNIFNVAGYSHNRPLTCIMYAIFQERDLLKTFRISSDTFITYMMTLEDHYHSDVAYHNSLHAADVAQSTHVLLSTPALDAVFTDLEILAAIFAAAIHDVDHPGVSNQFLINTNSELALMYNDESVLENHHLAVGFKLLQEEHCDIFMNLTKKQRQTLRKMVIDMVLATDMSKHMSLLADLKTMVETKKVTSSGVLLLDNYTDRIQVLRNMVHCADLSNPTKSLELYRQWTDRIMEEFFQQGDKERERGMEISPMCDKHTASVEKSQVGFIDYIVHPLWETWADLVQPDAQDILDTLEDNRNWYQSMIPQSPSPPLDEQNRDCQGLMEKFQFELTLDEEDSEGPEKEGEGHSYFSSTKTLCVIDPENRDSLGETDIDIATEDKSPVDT
Summary of the method: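 ACTOne HEK293 cells carry a modified cAMP-gated CNG channel and express endogenous PDE4; plated 1000 cells/well, compounds up to 22.9 uM final. Membrane-potential dye fluorescence (ex 535/em 590) was read; parental cells received 10 uM forskolin + 100 uM RO 20-1724.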

[9] = target: Cytochrome P450 2C9 (Homo sapiens) (UniProt P11712); assay: qHTS Assay for Inhibitors and Substrates of Cytochrome P450 2C9 (AID 883; active = well fitted curve in the direction sought with a large enough effect; an effect the other way counts as inactive or inconclusive; also: nearly all actives have a fitted effect of over 60% in size; also: potency is read from the fitted curve at half-maximal effect); conditions: recombinant CYP2C9, luciferin-H luminescence, 60 min; series mostly up to 57.1 µM
Sequence of Cytochrome P450 2C9 (Homo sapiens) (P11712 whole entry, looked up): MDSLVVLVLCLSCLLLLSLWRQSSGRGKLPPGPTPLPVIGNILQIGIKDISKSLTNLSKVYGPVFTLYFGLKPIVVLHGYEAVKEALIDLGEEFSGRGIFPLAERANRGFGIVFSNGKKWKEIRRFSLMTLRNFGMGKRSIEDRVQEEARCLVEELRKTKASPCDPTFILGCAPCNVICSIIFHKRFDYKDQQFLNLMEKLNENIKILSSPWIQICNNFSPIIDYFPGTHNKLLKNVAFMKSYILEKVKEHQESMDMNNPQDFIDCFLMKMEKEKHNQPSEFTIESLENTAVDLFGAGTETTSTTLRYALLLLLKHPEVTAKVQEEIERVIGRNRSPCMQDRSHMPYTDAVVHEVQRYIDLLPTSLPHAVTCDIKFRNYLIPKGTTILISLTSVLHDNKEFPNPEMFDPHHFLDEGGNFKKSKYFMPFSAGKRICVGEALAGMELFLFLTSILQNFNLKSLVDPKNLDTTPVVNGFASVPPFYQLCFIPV
Summary of the method: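 Luminescent read-out of deoxyluciferin hydroxylation, normalized to 57uM sulphaphenazole (AC100). Reaction: 10nM enzyme, 100uM Luciferin-H (equal to KM), 25mM KPO4, 10 min compound preincubation, then 60 min with NADPH regeneration, both at 37C.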

[10] = target: Cytochrome P450 2C19 (Homo sapiens) (UniProt P33261); assay: qHTS Assay for Inhibitors and Substrates of Cytochrome P450 2C19 (AID 899; active = well fitted curve in the direction sought with a large enough effect; an effect the other way counts as inactive or inconclusive; also: nearly all actives have a fitted effect of over 60% in size; also: potency is read from the fitted curve at half-maximal effect); conditions: recombinant CYP2C19, luciferin-H EGE luminescence; series mostly up to 57.1 µM
Sequence of Cytochrome P450 2C19 (Homo sapiens) (P33261 whole entry, looked up): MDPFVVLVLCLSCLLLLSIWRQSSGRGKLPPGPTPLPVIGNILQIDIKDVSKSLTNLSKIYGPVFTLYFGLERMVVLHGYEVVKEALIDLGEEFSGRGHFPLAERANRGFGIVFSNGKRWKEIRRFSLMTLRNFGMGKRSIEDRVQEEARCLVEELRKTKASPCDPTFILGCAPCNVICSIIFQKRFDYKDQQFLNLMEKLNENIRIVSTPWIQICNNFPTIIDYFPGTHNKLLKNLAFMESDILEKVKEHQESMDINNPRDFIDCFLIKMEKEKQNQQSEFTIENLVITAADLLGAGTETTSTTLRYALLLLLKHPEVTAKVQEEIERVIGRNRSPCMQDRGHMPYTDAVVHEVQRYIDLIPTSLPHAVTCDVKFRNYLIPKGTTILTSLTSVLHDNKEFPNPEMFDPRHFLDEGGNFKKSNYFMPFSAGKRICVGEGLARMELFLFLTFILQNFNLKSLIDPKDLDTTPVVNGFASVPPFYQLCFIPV
Summary of the method: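 Luminescence readout of luciferin formed from 10uM Luciferin-H EGE (KM level) by 5 nM CYP2C19 in 50mM KPO4. 60 min NADPH-driven reaction at 37C after 10 min compound preincubation; data scaled to 57uM ketoconazole inhibition.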

[11] = qHTS Assay for Lipid Storage Modulators (AID 1519; calls by dose curve); conditions: Drosophila S3 cells, BODIPY lipid droplet/cell ratio, laser cytometry, cells loaded with oleic acid; for activity change, negative = inhibition: at 57.5 µM (top of the series)
Summary of the method: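 Cells seeded at 5,000 per well were treated with compounds over a concentration series and loaded with oleic acid (400 uM, as added). Lipid droplet fluorescence (488 nm excitation, 500-530 nm channel) was read by laser-scanning cytometry and normalized to 20 uM Triacsin C.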

[12] = Primary qHTS for small molecule stabilizers of the endoplasmic reticulum resident proteome: Secreted ER Calcium Modulated Protein (SERCaMP) assay (AID 1508630; active = well fitted curve in the direction sought with a large enough effect; an effect the other way counts as inactive or inconclusive; also: % is scaled to controls: 0 for no effect and ±100 for the full control effect); conditions: SH-SY5Y GLuc-SERCaMP (Gaussia luciferase released on ER calcium loss) secretion, thapsigargin, luminescence; series mostly up to 38.4 µM
Summary of the method: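 GLuc-SERCaMP-expressing SH-SY5Y cells, pretreated 16 h with compound, are challenged with thapsigargin to empty ER calcium stores; after 4 h, coelenterazine is added directly to the medium and luminescence is imaged.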

[13] = target: Cytochrome P450 3A4 (Homo sapiens) (UniProt P08684); assay: qHTS Assay for Inhibitors and Substrates of Cytochrome P450 3A4 (AID 884; active = well fitted curve in the direction sought with a large enough effect; an effect the other way counts as inactive or inconclusive; also: nearly all actives have a fitted effect of over 50% in size; also: potency is read from the fitted curve at half-maximal effect); conditions: recombinant CYP3A4, Luciferin-PPXE luminescence; series mostly up to 57.1 µM
Sequence of Cytochrome P450 3A4 (Homo sapiens) (P08684 whole entry, looked up): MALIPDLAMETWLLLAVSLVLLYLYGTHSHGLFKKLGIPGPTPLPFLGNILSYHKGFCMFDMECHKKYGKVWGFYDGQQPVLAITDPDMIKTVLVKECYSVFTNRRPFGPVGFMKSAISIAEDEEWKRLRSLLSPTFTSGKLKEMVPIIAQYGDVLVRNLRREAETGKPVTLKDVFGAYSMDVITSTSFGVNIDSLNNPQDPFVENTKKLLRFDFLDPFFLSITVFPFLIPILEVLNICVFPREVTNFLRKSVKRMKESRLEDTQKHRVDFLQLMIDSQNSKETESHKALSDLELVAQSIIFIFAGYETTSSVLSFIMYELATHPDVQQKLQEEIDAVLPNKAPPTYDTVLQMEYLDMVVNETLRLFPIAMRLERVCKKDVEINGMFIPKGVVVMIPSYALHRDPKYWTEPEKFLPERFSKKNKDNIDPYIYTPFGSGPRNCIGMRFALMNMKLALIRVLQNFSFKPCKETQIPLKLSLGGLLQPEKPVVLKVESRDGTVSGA
Summary of the method: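 20 nM human CYP3A4 with 25 uM Luciferin-PPXE (at KM) in 200 mM KPO4, preincubated 10 min with compound; NADPH regeneration started a 60 min RT reaction. Luciferin detected by luminescence, normalized to 57 uM ketoconazole as full inhibition.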

[14] = target: Cytochrome P450 3A4 (Homo sapiens) (UniProt P08684); assay: qHTS Assay for Activators of Cytochrome P450 3A4 (AID 885; active = well fitted curve in the direction sought with a large enough effect; an effect the other way counts as inactive or inconclusive; also: nearly all actives have a fitted effect of over 65% in size; also: potency is read from the fitted curve at half-maximal effect); conditions: recombinant CYP3A4, Luciferin-PPXE luminescence, 60 min; series mostly up to 57.1 µM
Summary of the method: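 20nM CYP3A4 + 25uM Luciferin-PPXE (=KM), 200mM KPO4; cpd 10 min RT; NADPH regen, 60 min RT; stop w/ detection buffer, 20 min; luminescence. Normalized to 57 uM ketoconazole.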

[15] = measured here: cell count channel max response
[16] = measured here: lipid channel max response

Structure (SMILES)	Potency [1]	activity change, negative = inhibition [2]	Potency [3]	activity change, negative = inhibition [4]	activity, negative = inhibition [5]	Potency [6]	outcome [7]	Potency [8]	Potency [9]	Potency [10]	activity change, negative = inhibition [11]	max response [11, 15] [%]	max response [11, 16] [%]	Potency [12]	Potency [13]	Potency [14]
COCC(=O)N1CCC[C@@]2(CCN(C(=O)Nc3cccc(C#N)c3)C2)C1	> 11.4 µM (inactive)	0.866% (inactive)	inactive	-2.97% (inactive)	2.49% (inactive)	> 46 µM (inactive)	inactive	inactive	inactive	inactive	4.94% (inactive)	13.7	21.6	inactive		
O=C(Oc1ccccc1)N1CCC2(CC1)CCN(c1ccccc1)CC2	> 11.4 µM (inactive)	20.6% (inactive)	inactive	-26.1% (inactive)	-1.28% (inactive)	> 46 µM (inactive)	inactive	inactive			-1.08% (inactive)	-1.11	-1.37	inactive	inactive	3.16 µM (active)
COc1ccccc1CN1CC[C@@]2(CCCN(C(=O)c3c(C)noc3C)C2)C1	> 11.4 µM (inactive)	-0.263% (inactive)	inactive	-13.2% (inactive)	-3.34% (inactive)	> 46 µM (inactive)	inactive	inactive	inactive		6.24% (inactive)	6.8	12.8	inactive	1.58 µM (active)	inactive
CC(C)NC(=O)N1CCC2(CC1)CCN(C(=O)c1ccco1)CC2	> 11.4 µM (inactive)	-2.03% (inactive)	inactive	12% (inactive)	8.93% (inactive)	> 46 µM (inactive)	inactive	inactive			3.89% (inactive)	8.07	11.7	inactive		
O=C(c1ccncc1)N1CCC2(CC1)CN(c1ccccc1)C2	> 11.4 µM (inactive)	-2.66% (inactive)	inactive	4.65% (inactive)	3.39% (inactive)	> 46 µM (inactive)	inactive	inactive	2.51 µM (active)	0.316 µM (active)	6.84% (inactive)	9.42	18.7	inactive		
CN1CCC2(CC1)CCN(C(=O)c1cc(C(F)(F)F)cc(C(F)(F)F)c1)CC2	> 11.4 µM (inactive)	-8.71% (inactive)	inactive	-5.98% (inactive)	-2.34% (inactive)	> 46 µM (inactive)	inactive	inactive			1.93% (inactive)	-7.21	-4.06	inactive		
O=c1c(-c2ccccc2)nc2cnc(Oc3ccccc3)nc2n1Cc1cccs1	> 11.4 µM (inactive)	-0.0665% (inactive)	2.51 µM (active)	-0.0107% (inactive)	3.84% (inactive)	> 46 µM (inactive)	inactive	inactive			-10.3% (inactive)	21.8	12.8	inactive		
CC(=O)N1CCC2(CCN(Cc3nccs3)CC2)CC1	> 11.4 µM (inactive)	3.58% (inactive)	inactive	-2.08% (inactive)	17% (inactive)	> 46 µM (inactive)	inactive	inactive			-0.294% (inactive)	3.24	5.77	inactive		
CC(=O)N1CCC[C@@]2(CCN(Cc3ccccc3)C2)C1	> 11.4 µM (inactive)	-2.69% (inactive)	inactive	17.1% (inactive)	-3.06% (inactive)	> 46 µM (inactive)	inactive	inactive			6.41% (inactive)	8.55	16.4	inactive		inactive
COC(=O)N1CCC2(CCCN(Cc3ccccc3OC)C2)CC1	> 11.4 µM (inactive)	-7.44% (inactive)	inactive	-73.7% (active)	-10.7% (inactive)	> 46 µM (inactive)	inactive	inactive			-2.47% (inactive)	15.3	15.9	inactive		inactive
O=C(c1ccco1)N1CCC[C@@]2(CCN(Cc3nccs3)C2)C1	> 11.4 µM (inactive)	1.19% (inactive)	inactive	-14% (inactive)	-3.91% (inactive)	> 46 µM (inactive)	inactive	inactive			4.23% (inactive)	5.76	12.9	inactive		inactive
COC(=O)N1CCC2(CC1)CN(C(c1ccccc1)c1ccccc1)C2	> 11.4 µM (inactive)	3.69% (inactive)	inactive	-16.9% (inactive)	5.28% (inactive)	> 46 µM (inactive)	inactive	inactive			-2.77% (inactive)	5.36	5.91	inactive	inactive	0.794 µM (active)
COc1ccc(NC(=O)N2CC[C@@]3(CCCN(C(=O)c4cnccn4)C3)C2)cc1	> 11.4 µM (inactive)	-10.4% (inactive)	inactive	-2.83% (inactive)	6.32% (inactive)	> 46 µM (inactive)	inactive	inactive			4.73% (inactive)	2.35	9.8	inactive		inactive
